The assay is described as follows: NCI Yeast Anticancer Drug Screen. Data for the rad14 strain (AID 159).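 Further: 0% = growth of vehicle-treated control cultures.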 Conditions: S. cerevisiae rad14 strain growth inhibition, active compounds read high. Here is the method:
Growth inhibition of yeast strains with defined genetic alterations is measured as a screen for potential anti-cancer activity. Selected strains with alterations in DNA damage repair or cell cycle control were exposed to compounds and growth inhibition was measured relative to vehicle treated controls. The strain used in this assay is rad14

The structures appear in SMILES notation. About 79,000 compounds went through this panel and 15% of them were active in at least one assay; those are over-represented in the sample as a whole. Calls of active or inactive are those of the source. No stated cut-off is given here; in the data, active means growth inhibition above about 70%; inactive means the rest.

As for `CN(Cc1cccc2ccccc12)Cc1cccc2ccccc12`, the growth inhibition is 0% (inactive) (at 1.2 µM); 2% (inactive) (at 3.7 µM); 0% (inactive) (at 11.0 µM); 13% (inactive) (at 33.0 µM); 30% (inactive) (at 100.0 µM).
`O=[N+]([O-])c1ccc2nnnn2c1`: the growth inhibition (at 1.2 µM) is -1% (inactive); the growth inhibition (at 3.7 µM) is 0% (inactive); the growth inhibition (at 11.0 µM) was 5% (inactive); the growth inhibition (at 33.0 µM) is 10% (inactive); the growth inhibition (at 100.0 µM) was 30% (inactive).
In the same order, the values of `CN(C)/N=N/c1nc[nH]c1C(N)=O` are -2% (inactive), -2% (inactive), 0% (inactive), -1% (inactive) and 98% (active).
For `COc1cc(NCCCCCNC(C)C)c2ncccc2c1Cl`, in that order: 0% (inactive), 5% (inactive), 15% (inactive), 24% (inactive) and 24% (inactive).
For `COc1ccc(CCN2C(=O)C=CC2=O)cc1OC`, in that order: -10% (inactive), 3% (inactive), 63% (inactive), 99% (active) and 99% (active).
With `CC1=Cc2ccc(C)cc2C(=O)C1=O`, the growth inhibition (at 1.2 µM) is 18% (inactive); the growth inhibition (at 3.7 µM) is 31% (inactive); the growth inhibition (at 11.0 µM) was 79% (active); the growth inhibition (at 33.0 µM) was 99% (active); the growth inhibition (at 100.0 µM) was 99% (active).
With `COc1ccc(/C=C2\S/C(=N/Nc3nc(-c4ccccc4)cs3)NC2=O)cc1OC`, the growth inhibition was 20% (inactive) (at 1.2 µM); 45% (inactive) (at 3.7 µM); 84% (active) (at 11.0 µM); 93% (active) (at 33.0 µM); 92% (active) (at 100.0 µM).
Consider `Cc1ccc(Nc2n[nH]c(=S)s2)cc1C`, for which the growth inhibition is -33% (inactive) (at 1.2 µM); -29% (inactive) (at 3.7 µM); -17% (inactive) (at 11.0 µM); 65% (inactive) (at 33.0 µM); 89% (active) (at 100.0 µM).
